High-throughput results as filed in PubChem BioAssay.
Rce1 inhib = yeast Rce1p protease inhibitors, primary screen, biochemical, fluorescence, cell-free homogeneous; CAAX prenyl protease 2 (Saccharomyces cerevisiae (strain ATCC 204508 / S288c)), Q03530; yeast membranes, quenched prenylated peptide cleavage fluorescence; calls only; hit rate 0.27% among 290,000; AID 2563, 2010;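 active means fall in fluorescence gain of 50% or more versus controls, with final raw signal at or below 3038400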
Target sequence (Q03530 whole entry, looked up): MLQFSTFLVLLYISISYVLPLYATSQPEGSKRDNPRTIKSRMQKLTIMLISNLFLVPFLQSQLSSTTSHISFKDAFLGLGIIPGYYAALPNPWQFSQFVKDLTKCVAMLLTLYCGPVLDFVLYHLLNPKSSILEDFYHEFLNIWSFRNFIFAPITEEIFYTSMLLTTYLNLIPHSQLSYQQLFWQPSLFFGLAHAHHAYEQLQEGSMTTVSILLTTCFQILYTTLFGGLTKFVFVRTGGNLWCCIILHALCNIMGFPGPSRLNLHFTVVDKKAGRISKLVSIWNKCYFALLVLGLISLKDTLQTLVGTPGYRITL
NALP1 inh = NALP1 inflammasome inhibitors in reconstituted yeast, colorimetric, S. cerevisiae, triplicate retest. hit rate 0.61% among 280,000. inhibition, % at 10 µM. S. cerevisiae NALP1/ASC/caspase-1 growth, X-gal OD620, 72 h; in the data active means inhibition mostly above about 24%, no sharp cut-off; inactive means mostly below about 32%
V-ATPase pHluor = regulators of yeast V-ATPase proton pumping, primary screen, pHLuorin cytosolic pH fluorescence. S. cerevisiae. response, % at 10 µM. hit rate 0.37% among 350,000; in the data active means response mostly above about 7.3%, no sharp cut-off; inactive means mostly below about 5.4%; further: actives read high
PERK inhibitor = block of dimerizer-induced PERK translation repression, primary screen, PERK inhibitor project, CHO PERK-DD cells, SEAP luminescence, HTS | hit rate 0.17% among 220,000 | inhibition, % at 5.6 µM | AID 1416, 2008 | CHO PERK-DD fusion, SEAP luminescence translation reporter;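 active means inhibition above the mean inhibition of all tested compounds plus 3 SD, set separately per screening campaign, cut at about 2.9% in these data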;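 further: PERK kinase domain activated by AP20187 dimerizer at 100 nM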
NALP3 yeast inh = NALP3 inflammasome inhibitors in reconstituted yeast, primary screen, luminescence, uHTS | hit rate 0.39% among 330,000 | AID 2825, 2010 | inhibition, % at 10 µM | Yeast reconstituted NLRP3/ASC/caspase-1, beta-gal luminescence, 24 h;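 active means inhibition of 50% or more; inactive means inhibition below 50%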
Yeast superoxide = reduction of superoxide in aged yeast, primary screen, HTS; S. cerevisiae aged cells, superoxide DHE fluorescence; hits give low values; superoxide response (% of plate mean), % at 10 µM; hit rate 0.18% among 330,000;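 active means superoxide response under a set limit, about three screen SD below normal, cut at about 65% in these data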;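 further: yeast aged for seven days with compound at 30 °C before DHE staining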
NALP3 confirm = NALP3 inhibitors retested in yeast, confirmation, luminescence, single concentration; shares compounds with NALP3 yeast inh; inhibition, % at 10 µM; hit rate 81% among 1,300; AID 435006, 2010; yeast expressing human NALP3; in the data active means inhibition above about 48%
Casp1 ASC ctr = CASP1-PYCARD signaling inhibition in yeast, confirmatory test, counterassay for NLRP3 inhibitor program, one-dose; hit rate 66% among 1,000; inhibition, % at 10 µM; shares compounds with NALP3 yeast inh; yeast expressing Caspase-1-ASC, luminescence counter screen; AID 488784, 2010
NALP3 yeast rt = NALP3 inhibitors in yeast, repeat test, confirmation, luminescence, single concentration, retest | inhibition, % at 10 µM | shares compounds with NALP3 yeast inh | yeast expressing human NALP3, luminescence read-out | hit rate 53% among 1,000
A number is an active result; . = inactive; / = no result shown. Most compounds without a hit are left out; they make up all but 1.6% or so of the library. Unless noted, no stated cut-off is given here; in the data, active means inhibition above about 50%; inactive means the rest.

SMILES	Rce1 inhib	NALP1 inh	V-ATPase pHluor	PERK inhibitor	NALP3 yeast inh	Yeast superoxide	NALP3 confirm	Casp1 ASC ctr	NALP3 yeast rt
O=[N+]([O-])c1ccc(NC(=S)NCCc2ccc(Cl)cc2)cc1	.	.	.	.	69	.	68	93	94
O=S(=O)(c1ccc(Cl)cc1)n1ccc2cccnc21	.	.	.	.	61	.	61	56	.
CCc1nc2ccccc2[nH]c1=O	.	.	.	.	.	.	/	/	/
O=C(Nc1ccc(N2CCOCC2)cc1)C1CCN(C(=O)OCc2ccccc2)CC1	.	/	.	.	.	.	/	/	/
CC(=O)N(c1ccccc1)c1ccccc1[N+](=O)[O-]	/	/	.	/	/	/	/	/	/
COc1ccc(-c2nnc(-c3ccc(N)cc3)o2)cc1	.	.	.	.	.	.	/	/	/
O=C(O)c1cccc2cccc(-c3c4ccc(=O)c(O)c-4oc4c(O)c(O)ccc34)c12	/	/	.	/	/	/	/	/	/
Cc1ccccc1NC(=O)Nc1ccccn1	.	.	.	/	53	.	69	.	.
O=C(CCl)Nc1ccc(N2CCCCCC2)cc1	.	.	.	.	60	.	77	76	53
Oc1ccc(N=Nc2ccc(Br)cc2)c(O)c1	.	.	.	.	57.9	.	73.3	.	.
CC1CCN(S(=O)(=O)c2ccc3c(c2)C(Cl)(Cl)C(=O)N3)CC1	/	/	.	/	/	/	/	/	/
Cc1cccc(NS(=O)(=O)c2cc(C(=O)OCC(=O)Nc3cc(C)on3)ccc2C)c1	.	.	.	.	.	.	/	/	/
CCn1c(SCC(=O)N2CCc3ccccc32)nc2c(c1=O)SC(C)C2 (stereo unspecified)	.	/	/	/	.	.	/	/	/
CC(C)N1C(=O)C(=O)N(CC(=O)N2c3ccccc3CC2C)C1=O (stereo unspecified)	/	/	.	/	/	/	/	/	/
N/C(=N\OC(=O)c1ccccc1)C(Cc1ccccc1)C(=O)NOC(=O)c1ccccc1 (stereo unspecified)	/	/	.	/	/	/	/	/	/
C/C(=N\NC(=O)c1ccc(Cl)cc1)c1ccccn1	.	36	.	/	72	.	85	94	83
CC(C)CC1C(=O)N(Cc2cn(CC3CCCCC3)nn2)CCS(=O)(=O)N1Cc1ccc(-c2cccc(C#N)c2)cc1 (stereo unspecified)	/	/	.	/	/	/	/	/	/
Cc1cccc(C)c1NC(=O)Cn1c(=O)c(N2CCCCC2)c(N)n(C)c1=O	/	/	.	/	.	.	/	/	/
NCCC(=O)N1c2ccccc2Sc2ccc(Cl)cc21	.	.	.	/	73	.	85	78	87
O=Cc1cn(-c2ccccc2)nc1-c1cc2cc(O)ccc2oc1=O	.	.	.	.	.	.	/	/	/
O=C1/C(=C\c2ccc3c(c2)OCO3)CCC/C1=C/c1ccc2c(c1)OCO2	.	.	.	.	.	.	48.8	.	.
Cc1cc(NC(=O)/C=C/c2ccccc2)no1	.	.	.	.	50.2	.	67.8	.	.
CCCCCCCCCn1c2c(c(=N)c3c1CCC3)CCCC2	/	.	.	.	68	/	85	54	70
Cc1ccc(C)c(NC(=O)c2cc3ccccc3o2)c1	.	.	.	/	55	.	.	52	.
O=C(N/C(=C/c1cccc(Br)c1)C(=O)N1CCCCC1)c1ccco1	/	/	.	/	/	/	/	/	/
CC(C)CN=CC1=C(O)c2ccccc2C1=O	.	/	.	.	.	.	/	/	/
Cn1c(N)c(C(=O)c2ccc(Cl)cc2)c(=O)n(C)c1=O	.	.	.	.	.	.	/	/	/
Nc1ccn([C@@H]2O[C@H](CNCc3cccc(OC4CCCC4)c3)[C@@H](O)[C@H]2O)c(=O)n1	/	/	.	/	/	/	/	/	/
O=C(Nc1ccc([N+](=O)[O-])cc1)Nc1ccc(Cl)cc1F	.	.	.	.	76	.	49	.	.
O=C(Cn1nc(-c2ccccc2F)ccc1=O)Nc1ccc(S(=O)(=O)N2CCCCCC2)cc1	.	.	.	.	.	.	/	/	/
